Test [1] deals with Tyrosine-protein kinase CSK (Homo sapiens) (UniProt P41240). Particulars: at 1 µM.
Test [2] addresses T1, Discoidin domain-containing receptor 2 (Homo sapiens) (UniProt Q16832).
T1 sequence (whole entry): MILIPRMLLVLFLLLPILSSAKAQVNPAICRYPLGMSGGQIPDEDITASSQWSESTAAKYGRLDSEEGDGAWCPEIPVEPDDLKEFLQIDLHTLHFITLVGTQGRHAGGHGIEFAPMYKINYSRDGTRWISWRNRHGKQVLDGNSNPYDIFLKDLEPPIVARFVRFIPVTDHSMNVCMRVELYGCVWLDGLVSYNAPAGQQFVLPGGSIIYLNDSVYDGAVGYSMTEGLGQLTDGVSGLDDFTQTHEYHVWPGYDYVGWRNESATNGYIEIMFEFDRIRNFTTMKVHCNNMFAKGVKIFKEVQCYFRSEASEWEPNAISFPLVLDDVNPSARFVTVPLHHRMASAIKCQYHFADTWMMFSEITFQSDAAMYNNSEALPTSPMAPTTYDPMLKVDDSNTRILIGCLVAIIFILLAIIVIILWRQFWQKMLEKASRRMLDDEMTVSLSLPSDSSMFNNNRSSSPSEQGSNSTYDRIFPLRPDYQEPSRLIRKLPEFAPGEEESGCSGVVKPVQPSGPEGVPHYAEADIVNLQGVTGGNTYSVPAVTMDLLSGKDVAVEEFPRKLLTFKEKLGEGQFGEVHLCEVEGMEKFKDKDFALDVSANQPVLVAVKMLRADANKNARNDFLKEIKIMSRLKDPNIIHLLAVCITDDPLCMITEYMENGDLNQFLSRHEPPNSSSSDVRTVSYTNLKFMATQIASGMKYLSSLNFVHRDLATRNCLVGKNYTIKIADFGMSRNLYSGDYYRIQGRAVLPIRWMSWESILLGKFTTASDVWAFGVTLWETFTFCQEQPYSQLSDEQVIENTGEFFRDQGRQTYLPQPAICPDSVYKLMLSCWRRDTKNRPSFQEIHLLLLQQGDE
Particulars: at 0.1 µM.

Test [3] concerns the target T1, Discoidin domain-containing receptor 2 (Homo sapiens). Conditions: at 1 µM.
Test [4] deals with Epidermal growth factor receptor (Homo sapiens) (UniProt P00533). Particulars: at 0.1 µM.
Test [5] has the same target. Particulars: at 1 µM.
The subject of test [6] is Epidermal growth factor receptor (Homo sapiens), P00533 [L858R]. Particulars: at 0.1 µM.
Test [7] shares this test system. Particulars: at 1 µM.
Test [8] relates to Epidermal growth factor receptor (Homo sapiens), P00533 [L861Q]. Conditions: at 0.1 µM.
Epidermal growth factor receptor (Homo sapiens), P00533 [L861Q], sequence (P00533 whole entry L861Q): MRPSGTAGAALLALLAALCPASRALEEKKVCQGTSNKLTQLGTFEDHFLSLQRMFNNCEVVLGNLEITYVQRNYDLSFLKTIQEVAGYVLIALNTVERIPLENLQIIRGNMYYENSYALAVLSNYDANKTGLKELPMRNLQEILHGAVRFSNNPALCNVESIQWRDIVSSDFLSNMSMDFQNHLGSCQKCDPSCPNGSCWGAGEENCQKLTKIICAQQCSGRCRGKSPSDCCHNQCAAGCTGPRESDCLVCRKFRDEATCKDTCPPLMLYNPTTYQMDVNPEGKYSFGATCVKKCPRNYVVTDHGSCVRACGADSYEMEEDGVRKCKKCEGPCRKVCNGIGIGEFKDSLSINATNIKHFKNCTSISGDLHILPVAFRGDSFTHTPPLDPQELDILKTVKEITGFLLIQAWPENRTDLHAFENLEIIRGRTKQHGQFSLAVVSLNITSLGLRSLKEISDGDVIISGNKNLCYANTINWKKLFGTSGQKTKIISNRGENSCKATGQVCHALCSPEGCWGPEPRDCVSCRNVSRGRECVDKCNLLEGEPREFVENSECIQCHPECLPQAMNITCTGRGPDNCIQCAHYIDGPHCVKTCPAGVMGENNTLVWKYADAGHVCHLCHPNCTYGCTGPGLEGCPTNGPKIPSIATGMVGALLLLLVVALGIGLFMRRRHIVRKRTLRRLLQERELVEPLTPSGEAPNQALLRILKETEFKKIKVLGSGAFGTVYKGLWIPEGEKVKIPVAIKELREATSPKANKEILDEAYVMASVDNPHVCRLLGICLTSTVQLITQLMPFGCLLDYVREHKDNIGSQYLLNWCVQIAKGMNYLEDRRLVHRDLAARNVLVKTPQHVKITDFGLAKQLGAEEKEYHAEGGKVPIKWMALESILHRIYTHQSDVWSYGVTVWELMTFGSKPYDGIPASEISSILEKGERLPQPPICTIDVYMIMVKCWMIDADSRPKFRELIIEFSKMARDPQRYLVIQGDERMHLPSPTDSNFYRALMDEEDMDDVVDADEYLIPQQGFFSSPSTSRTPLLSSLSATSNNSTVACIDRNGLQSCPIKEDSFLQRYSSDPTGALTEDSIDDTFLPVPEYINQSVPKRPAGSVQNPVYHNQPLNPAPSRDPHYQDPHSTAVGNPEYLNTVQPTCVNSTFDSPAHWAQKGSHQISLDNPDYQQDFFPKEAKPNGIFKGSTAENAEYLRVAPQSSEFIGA
For test [9] the test system is unchanged. Conditions: at 1 µM.
For test [10], the system named is Epidermal growth factor receptor (Homo sapiens), P00533 [T790M]. Particulars: at 0.1 µM.
Test [11] has the same test system. Particulars: at 1 µM.
Test [12] deals with Epidermal growth factor receptor (Homo sapiens), P00533 [L858R,T790M]. Particulars: at 0.1 µM.
Epidermal growth factor receptor (Homo sapiens), P00533 [L858R,T790M], sequence (P00533 whole entry T790M/L858R, looked up): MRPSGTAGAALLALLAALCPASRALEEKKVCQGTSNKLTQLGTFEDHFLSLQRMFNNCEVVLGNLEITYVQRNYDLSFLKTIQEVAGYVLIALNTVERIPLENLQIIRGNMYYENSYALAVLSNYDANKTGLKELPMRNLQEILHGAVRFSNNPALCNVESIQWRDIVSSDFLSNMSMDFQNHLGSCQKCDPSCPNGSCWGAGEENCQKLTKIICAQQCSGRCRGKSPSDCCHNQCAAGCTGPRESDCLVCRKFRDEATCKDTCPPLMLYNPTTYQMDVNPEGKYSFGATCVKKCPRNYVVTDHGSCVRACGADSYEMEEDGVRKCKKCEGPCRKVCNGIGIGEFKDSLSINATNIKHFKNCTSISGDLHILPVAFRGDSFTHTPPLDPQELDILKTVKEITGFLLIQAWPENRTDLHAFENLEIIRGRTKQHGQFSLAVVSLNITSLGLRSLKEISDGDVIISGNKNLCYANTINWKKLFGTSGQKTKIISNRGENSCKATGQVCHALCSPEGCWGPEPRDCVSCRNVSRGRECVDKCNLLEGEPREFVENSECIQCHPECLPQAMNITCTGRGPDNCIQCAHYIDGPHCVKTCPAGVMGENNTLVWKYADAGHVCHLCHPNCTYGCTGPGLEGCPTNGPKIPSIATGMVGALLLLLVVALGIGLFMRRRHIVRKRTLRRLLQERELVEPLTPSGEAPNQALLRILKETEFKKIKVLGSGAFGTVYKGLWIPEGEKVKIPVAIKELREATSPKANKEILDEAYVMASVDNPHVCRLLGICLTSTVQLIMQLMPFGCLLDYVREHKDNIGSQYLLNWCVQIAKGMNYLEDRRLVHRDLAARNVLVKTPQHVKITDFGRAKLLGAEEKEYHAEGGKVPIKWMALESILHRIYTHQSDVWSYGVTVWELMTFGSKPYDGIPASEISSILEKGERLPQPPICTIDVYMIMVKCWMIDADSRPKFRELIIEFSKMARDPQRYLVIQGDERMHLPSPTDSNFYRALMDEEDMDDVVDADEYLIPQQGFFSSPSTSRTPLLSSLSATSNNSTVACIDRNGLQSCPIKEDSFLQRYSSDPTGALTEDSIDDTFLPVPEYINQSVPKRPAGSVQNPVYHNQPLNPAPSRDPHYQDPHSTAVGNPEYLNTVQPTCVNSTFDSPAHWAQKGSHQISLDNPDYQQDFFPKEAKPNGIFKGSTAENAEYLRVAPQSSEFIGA
The test system is the same in test [13]. Particulars: at 1 µM.
Test [14] addresses Ephrin type-A receptor 2 (Homo sapiens) (UniProt P29317). Conditions: at 0.1 µM.
Test [15] shares this target. Conditions: at 1 µM.
Test [16] deals with T2, Ephrin type-A receptor 3 (Homo sapiens) (UniProt P29320).
T2 sequence (whole entry): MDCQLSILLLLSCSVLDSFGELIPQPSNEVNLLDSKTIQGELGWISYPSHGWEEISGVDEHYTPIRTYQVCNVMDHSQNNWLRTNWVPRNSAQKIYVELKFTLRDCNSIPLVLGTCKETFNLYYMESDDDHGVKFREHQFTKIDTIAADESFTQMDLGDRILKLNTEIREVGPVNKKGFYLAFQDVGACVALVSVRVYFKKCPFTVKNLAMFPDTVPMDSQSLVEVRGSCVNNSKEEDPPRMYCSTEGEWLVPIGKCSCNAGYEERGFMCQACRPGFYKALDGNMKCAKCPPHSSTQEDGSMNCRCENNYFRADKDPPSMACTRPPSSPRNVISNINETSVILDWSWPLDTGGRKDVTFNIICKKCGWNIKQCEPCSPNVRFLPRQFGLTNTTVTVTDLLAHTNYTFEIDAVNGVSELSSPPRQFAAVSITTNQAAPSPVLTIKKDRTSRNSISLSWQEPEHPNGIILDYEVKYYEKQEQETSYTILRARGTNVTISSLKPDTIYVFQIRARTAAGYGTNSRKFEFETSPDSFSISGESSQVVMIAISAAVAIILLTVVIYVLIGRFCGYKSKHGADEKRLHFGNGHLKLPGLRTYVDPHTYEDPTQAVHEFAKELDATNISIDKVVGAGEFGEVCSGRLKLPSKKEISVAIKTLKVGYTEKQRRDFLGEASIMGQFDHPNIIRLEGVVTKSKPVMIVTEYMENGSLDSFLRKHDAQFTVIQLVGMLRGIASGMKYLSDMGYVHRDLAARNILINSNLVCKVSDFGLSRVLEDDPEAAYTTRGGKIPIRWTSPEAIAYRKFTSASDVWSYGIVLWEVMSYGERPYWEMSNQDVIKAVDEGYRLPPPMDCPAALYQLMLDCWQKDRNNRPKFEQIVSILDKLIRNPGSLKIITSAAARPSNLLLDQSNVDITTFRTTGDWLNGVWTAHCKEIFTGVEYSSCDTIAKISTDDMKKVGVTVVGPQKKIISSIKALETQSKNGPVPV
Conditions: at 0.1 µM.

The target of test [17] is T2, Ephrin type-A receptor 3 (Homo sapiens). Conditions: at 1 µM.
Test [18] has as its target Ephrin type-A receptor 4 (Homo sapiens) (UniProt P54764). Conditions: at 0.1 µM.
Test [19] has the same target. Conditions: at 1 µM.
The target of test [20] is T3, Ephrin type-B receptor 2 (Homo sapiens) (UniProt P29323).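 Further: reported as mean inhibition of EPHB2, from the GSK PKIS dataset.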
T3 sequence (whole entry): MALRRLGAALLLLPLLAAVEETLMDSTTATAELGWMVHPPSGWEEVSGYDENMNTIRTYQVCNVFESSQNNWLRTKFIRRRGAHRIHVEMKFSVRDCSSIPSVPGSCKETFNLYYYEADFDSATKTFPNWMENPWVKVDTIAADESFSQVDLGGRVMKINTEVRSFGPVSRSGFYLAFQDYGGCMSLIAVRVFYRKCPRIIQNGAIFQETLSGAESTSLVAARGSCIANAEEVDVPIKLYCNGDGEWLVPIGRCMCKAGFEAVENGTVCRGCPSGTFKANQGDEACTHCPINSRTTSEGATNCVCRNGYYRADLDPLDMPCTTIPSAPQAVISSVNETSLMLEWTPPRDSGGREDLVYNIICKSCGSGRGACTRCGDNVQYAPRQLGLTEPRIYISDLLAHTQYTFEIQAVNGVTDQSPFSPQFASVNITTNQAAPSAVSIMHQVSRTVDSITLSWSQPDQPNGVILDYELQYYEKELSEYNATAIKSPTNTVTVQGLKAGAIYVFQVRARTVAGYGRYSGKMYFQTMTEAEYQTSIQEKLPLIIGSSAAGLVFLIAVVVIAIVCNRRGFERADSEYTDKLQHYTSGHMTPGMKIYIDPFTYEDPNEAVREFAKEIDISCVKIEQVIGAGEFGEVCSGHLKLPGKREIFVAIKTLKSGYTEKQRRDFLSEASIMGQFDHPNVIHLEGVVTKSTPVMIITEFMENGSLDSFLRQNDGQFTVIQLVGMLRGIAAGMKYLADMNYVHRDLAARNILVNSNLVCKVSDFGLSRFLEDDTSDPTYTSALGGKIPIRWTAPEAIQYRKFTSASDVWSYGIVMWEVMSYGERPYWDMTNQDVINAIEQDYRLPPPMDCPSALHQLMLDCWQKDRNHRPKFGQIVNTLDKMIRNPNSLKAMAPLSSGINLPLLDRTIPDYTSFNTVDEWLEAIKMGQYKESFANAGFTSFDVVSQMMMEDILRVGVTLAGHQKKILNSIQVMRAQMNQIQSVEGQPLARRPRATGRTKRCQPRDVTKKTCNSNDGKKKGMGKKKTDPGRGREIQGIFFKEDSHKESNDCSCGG
Conditions: at 0.1 µM.

In ChEMBL document CHEMBL1961873, “Compounds: GSK PKIS; Assays: Nanosyn kinase panel” (2012) one finds inhibition data, which are given here for six molecules.

Ephrin type-A receptor 4 (Homo sapiens), sequence (P54764 whole entry): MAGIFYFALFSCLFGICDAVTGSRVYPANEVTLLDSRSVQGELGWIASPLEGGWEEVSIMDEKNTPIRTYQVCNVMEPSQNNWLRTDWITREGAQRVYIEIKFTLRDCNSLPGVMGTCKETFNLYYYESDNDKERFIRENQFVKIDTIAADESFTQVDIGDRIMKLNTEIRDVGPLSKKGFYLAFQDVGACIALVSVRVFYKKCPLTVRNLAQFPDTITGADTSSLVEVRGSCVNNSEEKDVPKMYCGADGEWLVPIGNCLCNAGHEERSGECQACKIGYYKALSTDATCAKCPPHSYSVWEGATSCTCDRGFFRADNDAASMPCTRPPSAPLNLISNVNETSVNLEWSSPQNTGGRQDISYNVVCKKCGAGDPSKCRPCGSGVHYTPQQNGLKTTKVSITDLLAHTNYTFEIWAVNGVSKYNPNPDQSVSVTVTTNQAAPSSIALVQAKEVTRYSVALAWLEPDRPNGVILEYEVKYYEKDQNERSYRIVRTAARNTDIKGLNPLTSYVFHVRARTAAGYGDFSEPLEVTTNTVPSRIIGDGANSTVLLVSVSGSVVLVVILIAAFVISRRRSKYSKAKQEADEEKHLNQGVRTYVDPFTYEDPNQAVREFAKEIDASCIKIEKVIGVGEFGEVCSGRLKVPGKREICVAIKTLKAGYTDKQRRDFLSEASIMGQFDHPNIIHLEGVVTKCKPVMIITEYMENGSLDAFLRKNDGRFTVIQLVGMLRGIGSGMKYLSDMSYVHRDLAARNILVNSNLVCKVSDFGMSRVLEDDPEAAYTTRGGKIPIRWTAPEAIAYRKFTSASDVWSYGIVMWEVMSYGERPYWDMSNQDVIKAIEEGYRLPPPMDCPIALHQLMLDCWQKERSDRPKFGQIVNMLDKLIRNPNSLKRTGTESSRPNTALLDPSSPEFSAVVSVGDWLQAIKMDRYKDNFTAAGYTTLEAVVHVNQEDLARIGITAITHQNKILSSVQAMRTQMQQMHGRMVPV
Ephrin type-A receptor 2 (Homo sapiens), sequence (P29317 whole entry): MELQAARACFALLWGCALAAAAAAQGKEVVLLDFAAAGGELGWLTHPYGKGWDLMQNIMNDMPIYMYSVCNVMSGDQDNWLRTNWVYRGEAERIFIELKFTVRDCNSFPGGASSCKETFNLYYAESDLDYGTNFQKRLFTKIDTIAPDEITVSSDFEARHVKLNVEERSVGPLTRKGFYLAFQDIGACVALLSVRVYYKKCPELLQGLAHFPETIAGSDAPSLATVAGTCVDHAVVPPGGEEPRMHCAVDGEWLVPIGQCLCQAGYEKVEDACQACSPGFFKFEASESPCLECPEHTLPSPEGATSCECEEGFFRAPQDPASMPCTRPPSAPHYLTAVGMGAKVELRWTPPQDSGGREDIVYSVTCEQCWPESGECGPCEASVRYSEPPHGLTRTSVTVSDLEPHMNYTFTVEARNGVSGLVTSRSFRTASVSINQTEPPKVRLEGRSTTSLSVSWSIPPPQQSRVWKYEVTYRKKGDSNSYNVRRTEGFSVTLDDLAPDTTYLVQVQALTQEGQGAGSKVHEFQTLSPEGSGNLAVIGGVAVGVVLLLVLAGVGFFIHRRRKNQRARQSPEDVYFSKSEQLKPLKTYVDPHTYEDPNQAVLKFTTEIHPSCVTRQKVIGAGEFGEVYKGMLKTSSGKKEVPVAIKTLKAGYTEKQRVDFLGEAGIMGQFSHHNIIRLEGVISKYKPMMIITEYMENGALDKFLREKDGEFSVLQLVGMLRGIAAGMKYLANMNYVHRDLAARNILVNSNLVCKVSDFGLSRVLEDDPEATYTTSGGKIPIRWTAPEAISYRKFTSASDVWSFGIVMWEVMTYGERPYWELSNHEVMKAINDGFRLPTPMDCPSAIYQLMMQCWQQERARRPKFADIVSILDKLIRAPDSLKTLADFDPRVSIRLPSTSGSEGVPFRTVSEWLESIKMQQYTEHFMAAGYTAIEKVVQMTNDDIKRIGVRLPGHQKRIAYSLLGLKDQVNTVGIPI
Tyrosine-protein kinase CSK (Homo sapiens), sequence (P41240 2-450 limits assumed): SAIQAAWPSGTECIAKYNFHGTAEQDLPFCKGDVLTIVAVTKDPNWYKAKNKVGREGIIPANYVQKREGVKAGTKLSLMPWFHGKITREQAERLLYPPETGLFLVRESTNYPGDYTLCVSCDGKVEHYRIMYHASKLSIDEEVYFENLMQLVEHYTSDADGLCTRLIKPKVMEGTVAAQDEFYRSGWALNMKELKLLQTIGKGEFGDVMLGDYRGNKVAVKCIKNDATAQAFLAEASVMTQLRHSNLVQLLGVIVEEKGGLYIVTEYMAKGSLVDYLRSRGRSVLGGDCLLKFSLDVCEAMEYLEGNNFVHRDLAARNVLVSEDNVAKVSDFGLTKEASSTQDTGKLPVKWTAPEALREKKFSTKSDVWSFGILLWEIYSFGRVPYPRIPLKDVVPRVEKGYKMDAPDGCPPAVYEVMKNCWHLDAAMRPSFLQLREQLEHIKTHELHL

The inhibition is the drop in the measured response relative to a control, in per cent. In the case of `CN(C)CCCn1c(-c2nonc2N)nc2cnccc21`, the inhibition in test [1] was 1.67%; in [2], 1.29%; in [3] it was 1.57%; in test [4], 9.72%; in test [5], 10.6%; in test [6], 3.98%. For the same molecule, the inhibition is 0.96% in test [7]; 3.25% in [8]; 1.62% in test [9]; 2.09% in test [10]; 4.68% in test [11]; -0.67% in test [12]. Further, the inhibition amounted to 3.5% in [13]; 0.86% in test [14]; 0.27% in test [15]; 4.17% in test [16]; 5.42% in test [17]; 4.85% in test [18]. The inhibition in test [19] is 3.54%; in test [20], 3.03%.

As for `CCS(=O)(=O)c1ccc(OC)c(Nc2ncc(-c3cccc(OC)c3)o2)c1`, the inhibition in [1] worked out at 10.6%; in [2], 3.76%; in [3], 20%; in test [4] it was 1.96%; in test [5], 8.46%; in [6], 6.95%. The inhibition is 27.6% in [7]; 4.06% in [8]; 6.2% in [9]; 1.83% in test [10]; -0.32% in test [11]; -0.04% in test [12]. Besides, the inhibition in [13] turned out to be 0.18%; in test [14] it was 3.67%; in [15], 3.85%; in test [16], 5.57%; in [17], 8.5%; in test [18] it was 6.27%. In addition, the inhibition was 12% in [19] and 9.46% in test [20].

Consider `C[C@@H](Oc1cc(-n2cnc3ccc(OC[C@@H](O)CO)cc32)sc1C(N)=O)c1ccccc1Cl`, for which the inhibition is -0.52% in test [1]; 0.32% in test [2]; 0.79% in [3]; -0.06% in [4]; 2.04% in test [5]; -2.48% in test [6]. Also, the inhibition in test [7] was 1.14%; in test [8], -1.31%; in test [9], -2.45%; in [10] it was -3.45%; in test [11] it was -1.48%; in test [12], -1.15%. Besides, the inhibition is -0.33% in [13]; -4.23% in test [14]; -4.51% in [15]; -2.37% in test [16]; 1.69% in [17]; -2.22% in [18]. Moreover, the inhibition in test [19] and in test [20] was -0.2% throughout.

As to `C[C@@H](Oc1cc(-n2cnc3ccc(OCC4CCN(C)CC4)cc32)sc1C(N)=O)c1ccccc1C(F)(F)F`, the inhibition in [1] was -1.36%; in test [2], -1.18%; in [3], -4.23%; in test [4], 2.6%; in test [5] it was 9.98%; in [6] it was 8.84%. Besides, the inhibition in test [7] was 42.5%; in test [8], -0.46%; in test [9] it was 8.68%; in test [10] it was -1.87%; in test [11], 1.67%; in test [12] it was 1.72%. Moreover, the inhibition in test [13] is 18.6%; in [14], -3.67%; in [15] it was -3.26%; in test [16], -6.9%; in [17], -0.01%; in test [18], -6.91%. For the same molecule, the results for the inhibition in test [19] and in test [20] were -4.57% and -9.54%, respectively.

Consider `NC(=O)c1sc(-n2cnc3ccccc32)cc1OCc1ccccc1Br`, for which the inhibition in [1] is 2.18%; in [2], 1.76%; in test [3] it was 1.6%; in test [4], 1.88%; in [5], 0.93%; in [6], -0.06%. Also, the inhibition came to 5% in test [7]; 1.71% in test [8]; 2.89% in test [9]; 1.26% in test [10]; 1.85% in [11]; 2.85% in [12]. Also, the inhibition came to 1.45% in test [13]; 0.63% in test [14]; 0.39% in [15]; 1.18% in test [16]; 3.38% in [17]; 6.29% in test [18]. Moreover, the inhibition in [19] amounted to 9.89%; in test [20], 5.64%.

For the molecule `CN1CCN(C(=O)c2ccc(NC(=O)Nc3ccc(N(C)c4ccnc(Nc5ccc(CS(C)(=O)=O)cc5)n4)cc3)cc2)CC1`, the inhibition in test [1] is 12.6%; in test [2], 66%; in test [3] it was 85%; in [4], 4.52%; in test [5] it was 7%; in test [6], -3.46%. Moreover, the inhibition is 2.15% in [7]; 1.12% in test [8]; 4.44% in test [9]; -0.46% in test [10]; 1.47% in [11]; -1.16% in test [12]. Also, the inhibition in test [13] came to 2.86%; in [14] it was 0.47%; in test [15], 5.09%; in [16], 0.72%; in test [17], 4.49%; in test [18], 5.53%. Further, the inhibition is 22.9% in [19] and 8.44% in test [20].
